# Shown are actives, neighbours in structure and some others; about 4% of the full set was active somewhere.
# Mdm2 MdmX PPI: inhibitors of human Mdm2-MdmX association, primary screen, cell-based, luminescence, split luciferase, SaOS-2, uHTS; Protein Mdm4 (Homo sapiens) + E3 ubiquitin-protein ligase Mdm2 (Homo sapiens), …; inhibition, % at 8 µM; hit rate 3% among 330,000; SaOS-2 split-luciferase Mdm2/MdmX complementation;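 active means inhibition of at least 50% at 8 µM in the primary screen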
# Target sequence (O15151 whole entry, looked up): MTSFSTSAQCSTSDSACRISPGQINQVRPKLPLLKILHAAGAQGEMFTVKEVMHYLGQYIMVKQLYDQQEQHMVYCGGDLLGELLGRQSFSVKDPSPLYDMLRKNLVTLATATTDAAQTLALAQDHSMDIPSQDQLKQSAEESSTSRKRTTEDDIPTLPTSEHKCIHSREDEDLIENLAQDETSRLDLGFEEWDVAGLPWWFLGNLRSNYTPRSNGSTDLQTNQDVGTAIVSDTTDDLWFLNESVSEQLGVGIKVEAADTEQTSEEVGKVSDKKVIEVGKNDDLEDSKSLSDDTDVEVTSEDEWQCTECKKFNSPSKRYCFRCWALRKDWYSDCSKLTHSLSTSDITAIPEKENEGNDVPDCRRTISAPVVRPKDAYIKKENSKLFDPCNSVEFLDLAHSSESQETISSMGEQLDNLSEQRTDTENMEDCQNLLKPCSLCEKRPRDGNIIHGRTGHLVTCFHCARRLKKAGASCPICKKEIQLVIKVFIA
# Target sequence (Q00987 whole entry, looked up): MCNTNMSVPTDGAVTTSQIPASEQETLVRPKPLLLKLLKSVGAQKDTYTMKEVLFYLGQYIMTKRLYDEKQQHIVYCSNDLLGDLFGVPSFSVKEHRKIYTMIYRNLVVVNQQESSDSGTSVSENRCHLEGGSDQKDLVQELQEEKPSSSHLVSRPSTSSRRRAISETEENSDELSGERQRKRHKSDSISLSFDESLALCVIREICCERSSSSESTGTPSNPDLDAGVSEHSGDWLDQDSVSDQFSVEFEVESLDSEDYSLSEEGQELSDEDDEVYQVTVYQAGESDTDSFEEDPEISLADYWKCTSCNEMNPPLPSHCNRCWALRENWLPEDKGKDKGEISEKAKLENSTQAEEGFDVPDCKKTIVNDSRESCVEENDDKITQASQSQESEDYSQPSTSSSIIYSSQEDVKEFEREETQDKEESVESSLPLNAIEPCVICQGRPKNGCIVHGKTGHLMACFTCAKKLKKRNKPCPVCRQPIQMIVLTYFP
# Shn3 inh set2: reduction of Shn3 3'UTR firefly luciferase signal, primary screen, Schnurri-3 inhibitor project, cell-based, Clone20 osteoblasts, set 2. inhibition, % at 12.5 µM. Clone20 osteoblast Shn3 3'UTR firefly luciferase, 24 h. hit rate 0.52% among 360,000;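 active means mean inhibition of at least 75% with every replicate also reaching 75%; inconclusive means mean inhibition at least 75% but some replicate below; inactive means mean inhibition below 75%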;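 further: 0% = median of neutral control wells and 100% = pilot-screen positive control compound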
# Gli-Sufu antag: Gli-Sufu pathway antagonists, primary screen, luciferase luminescence, Sufu-KO-LIGHT cells, uHTS; hit rate 0.74% among 340,000; Sufu-KO-LIGHT fibroblasts, Gli luciferase reporter luminescence; inhibition, % at 5 µM;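 active means inhibition above about 55%, limit read from the data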;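 further: 0% = DMSO-treated cells and 100% = wells with medium but no cells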
# Beta cell apopt: inhibitors of cytokine-induced beta cell apoptosis, primary screen, luminescence; INS-1E cytokine-induced death, ATP luminescence, 48 h; percent of positive-control rescue, neutral wells zero; AID 435005, 2010; hit rate 0.8% among 300,000; protection from apoptosis, % (test concentration not listed);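 active means Every replicate reaches about 75%, or at least half do and their mean reaches it too, limit read from the data; inconclusive means At least half of replicates reach the limit but their mean does not; inactive means Under half of replicates reach the limit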;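 further: 0% = cytokine-treated negative control wells and 100% = positive control rescue; higher means more ATP so stronger rescue from cytokine killing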
# CSC inhib: cancer stem cell viability inhibitors, primary screen, luminescence; hit rate 1.1% among 300,000; inhibition, % at 7.5 µM; AID 2717, 2010; cancer stem cell-like cells viability; in the data active means inhibition above about 75%; inconclusive means no clear call, values can overlap the other calls; tested in HMLE shEcad cells
# PAX8 reporter: inhibitors of PAX8-driven TPO luciferase reporter, primary screen, RMG-I cells, single concentration. hit rate 1.2% among 360,000. inhibition, % at 12.6 µM. SteadyGlo, 24 h. AID 652154, 2013;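 active means mean replicate inhibition at least 60% with every replicate also reaching 60%; inconclusive means only one of the two criteria is met; inactive means mean below 60% and not all replicates reaching 60%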;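 further: luciferase light reporting Pax8 driven TPO promoter activity; plate controls were median of neutral control wells for no effect and mitoxantrone controls for full effect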
# Mdm2 MdmX conf: Mdm2-MdmX complex disruptors, retested hits, confirmation, luminescence, single concentration; shares compounds with Mdm2 MdmX PPI; Mdm2-MdmX binding, luminescent assay; inhibition, % at 8 µM; hit rate 55% among 10,000; in the data active means inhibition above about 40%
# FLuc counter: full-length luciferase signal inhibition, confirmation, counter-screen for Mdm2/MdmX interaction inhibitor project, cell-based, single concentration, SaOS-2 | shares compounds with Mdm2 MdmX PPI | SaOS-2 full-length luciferase counterscreen, luminescence | inhibition, % at 8 µM | hit rate 77% among 6,200;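 active means mean inhibition at 8 µM reaching about 37%, which flags the compound as non-specific, limit read from the data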;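 further: p53-null SaOS-2 cells with luciferase driven by a doxycycline-inducible promoter; compound on cells about two nights before reading with doxycycline added after day one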
# Active calls of the source: *; ? = inconclusive; . = no result given.
SMILES,Mdm2 MdmX PPI,Shn3 inh set2,Gli-Sufu antag,Beta cell apopt,CSC inhib,PAX8 reporter,Mdm2 MdmX conf,FLuc counter
COc1ccc(NC(=O)N(C)C[C@H]2OCCCC[C@H](C)Oc3ccc(N(C)C)cc3C(=O)N([C@H](C)CO)C[C@@H]2C)cc1,.,.,.,.,.,-7,.,.
COc1cccc(-c2cc(=O)c3cc(NC(=O)c4ccc(N(C)C)cc4)ccc3[nH]2)c1,65*,.,44,4,?,.,60*,71*
O=C1/C(=C/c2ccc([N+](=O)[O-])cc2)C=C(c2ccccc2)N1c1ccc(O)cc1,61*,20,33,18,.,.,58*,52*
COc1ccccc1S(=O)(=O)N1CC[C@@H]2[C@H]1c1cc(-c3ccccc3F)ccc1N[C@@H]2CO,.,.,.,.,.,-26,.,.
COC(CNC(=O)c1cccnc1)OC,-9,-6,-4,-4,-3,11,.,.
Cc1cc(C)cc(C(=O)O/N=C(\N)c2ccc(Br)cc2)c1,100*,-3,-12,8,5,.,78*,90*
O=C(CC12CC3CC(CC(C3)C1)C2)NC(=S)NCc1ccco1,64*,17,8,12,45,-12,28,.
COc1cccc(-c2nc(CS(=O)(=O)CC(=O)NCCCN3CCN(C)CC3)c(C)o2)c1,4,-21,-17,-3,-21,-5,.,.
C[C@@H]1CCCCO[C@@H](CN(C)C(=O)Cc2ccccc2)[C@H](C)CN([C@@H](C)CO)C(=O)c2cc(NC(=O)c3ccncc3)ccc2O1,.,.,.,.,.,5,.,.
O=C1NC(=O)c2cc(Br)cc3cccc1c23,-5,15,2,.,5,-12,.,.
CNCC[C@@H](Oc1ccc(C(F)(F)F)cc1)c1ccccc1,50*,3,1,15,24,-1,28,.
COc1ccccc1N=C1SC(C(=O)Nc2cccc(Cl)c2Cl)C(N)=C1C(N)=O (stereo unspecified),56*,-10,-5,3,79*,-6,52*,67*
CN(C)c1ccc2c(c1)[C@H]1C[C@H](CC(=O)NCc3ccc(Cl)cc3)O[C@@H](CO)[C@H]1O2,.,.,.,.,.,-3,.,.
Cc1noc(C)c1NC(=O)N(C)C[C@H]1OCCCC[C@H](C)Oc2ccc(NS(=O)(=O)c3c(C)noc3C)cc2C(=O)N([C@H](C)CO)C[C@@H]1C,.,.,.,.,.,20,.,.
CCC(=O)N1[C@@H]2c3ccc(/C=C/c4ccccc4)c(=O)n3C[C@H]1[C@H](CO)[C@H]2C(=O)N1CCOCC1,.,.,.,.,.,-4,.,.
COc1cccc(/C=C2\SC(=S)N(CCCC(=O)N(CCO)c3ccccc3)C2=O)c1,99*,-10,24,-49,20,65*,60*,16
COc1ccc2c(c1)c(/C=N/Nc1nc3ccccc3[nH]1)c(C)n2C,93*,.,12,117*,45,57,37,68*
COc1ccc(NC(=O)NNC(=O)c2ccc(-c3ccccc3)cc2)cc1,59*,-8,11,-3,-5,13,28,.
Nc1ccc(S(=O)(=O)Nc2nc(-c3ccccc3)cc(-c3ccccc3O)n2)cc1,.,5,.,.,.,-23,.,.
COc1cccc(/C=C2\SC(=S)N(CCC(=O)NCCc3ccc(O)cc3)C2=O)c1,99*,-5,14,-19,51,100*,84*,35
O=C(O)C[C@H]1C[C@@H]2c3cc(NC(=O)C4CCC4)ccc3O[C@@H]2[C@H](CO)O1,.,.,.,.,.,2,.,.
COc1ccc2c3c([nH]c2c1)[C@@H](CO)N(S(C)(=O)=O)CC31CCN(C(=O)Cc2cccnc2)CC1,.,.,.,.,.,-12,.,.
N#C/C(=C/c1ccc(-c2ccccc2)o1)c1nc(-c2cccs2)cs1,.,-13,-1,-3,11,17,.,.
C=CCOc1ccc(/C=C/C(=O)Nc2ccc(C(=O)NC)cc2)cc1,75*,-12,-14,-5,7,-3,5,.
O=c1c(Cl)c(N2CCCCC2)cnn1-c1nc2ccccc2[nH]1,52*,44,25,42,12,.,56*,63*
SMILES,Mdm2 MdmX PPI,Shn3 inh set2,Gli-Sufu antag,Beta cell apopt,CSC inhib,PAX8 reporter,Mdm2 MdmX conf,FLuc counter
CC(=O)N1c2ccc(C)cc2C(c2ccccc2)CC1C (stereo unspecified),74*,6,13,-7,9,-23,35,71*
Cn1c2ccccc2c(=O)c2c(=O)n(C3CCCCCC3)c(C3CCCCC3)nc21,.,67,44,.,.,17,.,.
CC/C(=C(\c1ccc(O)cc1)c1ccc(OCCN(C)C)cc1)c1ccccc1,93*,-17,-9,14,52,17,38,61*
CN(C)c1ccc(C=Nc2cnn(C)c2C(N)=O)cc1,52*,-26,-9,-4,-10,.,-1,.
O=C(Nc1ccccc1)c1nc[nH]c1C(=O)NCCN(CCNC(=O)c1[nH]cnc1C(=O)Nc1ccccc1)CCNC(=O)c1[nH]cnc1C(=O)Nc1ccccc1,62*,-4,9,-3,43,-1,9,.
CN1C(=O)c2cc(NC(=O)C3CCOCC3)ccc2OC[C@H]2O[C@@H](CC(=O)NCC3CC3)CC[C@@H]21,.,.,.,.,.,-13,.,.
O=C(Nc1ccccc1C(=O)Nc1nnc(C(F)(F)F)s1)c1ccccc1,97*,56,76*,12,195*,14,97*,20
Cc1ccc(S(=O)(=O)Nc2ccc3c(c2)C(=O)N([C@@H](C)CO)C[C@H](C)[C@H](CN(C)C(=O)C2CCCCC2)OCCCC[C@H](C)O3)cc1,.,.,.,.,.,12,.,.
O=C1c2cccc3cc(Br)cc(c23)C(=O)N1Nc1ccc(Br)cc1,73*,0,-8,5,-8,9,63*,74*
Cc1cc(C)n2nc(N)c(N=Nc3ccccc3)c2n1,18,-33,-8,2,0,-18,.,.
C[C@H](O)C#Cc1cnc2c(c1)C(=O)N([C@H](C)CO)C[C@H](C)[C@@H](CN(C)CC1CCCC1)O2,.,.,.,.,.,-4,.,.
CCOC(=O)N1CCN(C(=O)c2cc(-c3ccncc3)nc3ccccc23)CC1,57*,-7,-3,9,31,.,66*,55*

# Screens deposited in PubChem BioAssay by several laboratories.
